Bioassay records deposited in PubChem by National Center for Advancing Translational Sciences (NCATS).
RORgamma inh – blocks mouse ROR gamma transcriptional activity. 5.4% of 310,000 active. P51450. AID 2551. Potency, µM (highest dose often 53.6 µM), without a hit: top-dose activity change, negative = inhibition, actives largely listed as inhibitors. Drosophila S2 Gal4-RORgamma UAS-luciferase reporter, 20 h; further: potency means the concentration at half of the fitted maximal effect; on the % scale 0 is the no-effect control and ±100 the full control effect; nearly all actives have a fitted effect of over 60% in size
Target sequence (P51450 whole entry, looked up, the tested form may be a part): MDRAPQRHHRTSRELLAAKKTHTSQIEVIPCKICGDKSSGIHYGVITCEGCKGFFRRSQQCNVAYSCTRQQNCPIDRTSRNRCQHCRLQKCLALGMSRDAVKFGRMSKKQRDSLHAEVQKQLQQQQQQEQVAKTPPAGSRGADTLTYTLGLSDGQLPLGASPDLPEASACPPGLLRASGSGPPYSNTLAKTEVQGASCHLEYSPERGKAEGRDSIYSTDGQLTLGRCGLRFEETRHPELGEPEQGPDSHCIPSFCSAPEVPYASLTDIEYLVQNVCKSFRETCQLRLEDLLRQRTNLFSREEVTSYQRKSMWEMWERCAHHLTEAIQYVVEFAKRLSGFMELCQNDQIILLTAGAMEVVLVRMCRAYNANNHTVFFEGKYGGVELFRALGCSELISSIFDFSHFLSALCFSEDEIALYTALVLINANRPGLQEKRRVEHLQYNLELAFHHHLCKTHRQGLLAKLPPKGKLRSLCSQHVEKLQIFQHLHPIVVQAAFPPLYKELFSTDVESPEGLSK
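Drosophila S2 cells stably expressing Gal4-DBD/mouse RORγ fusion under metallothionein promoter plus UAS-luciferase; compound 1 h, then 700 uM CuSO4 induction for 20 h at ambient temperature; inhibition read as reduced luminescence.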
Gal4-VP16 FLuc – Gal4-VP16 reporter inhibition counter-screen; Drosophila S2 Gal4-VP16 UAS-luciferase, luminescence, 20 h; Potency, µM (titrated, usually from 53.6 µM), for the others: at the highest dose activity, negative = inhibition, actives largely listed as inhibitors; 3.5% of 310,000 active; AID 2546;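 further: Gal4-VP16 expression switched on by copper sulfate through the metallothionein promoter; potency means the concentration at half of the fitted maximal effect; on the % scale 0 is the no-effect control and ±100 the full control effect; nearly all actives have a fitted effect of over 50% in size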
MCF10A rereplic – DNA re-replication induction in MCF 10a cells. Potency, µM (doses to about 46.1 µM), for the others: top-dose activity, positive = re-replication, usual class: activators. MCF 10A DNA re-replication, Hoechst nuclear intensity, 48 h. 2.9% of 350,000 active. AID 624296; further: potency means the concentration at half of the fitted maximal effect; % of control where 0% means no effect; nearly all actives have a fitted effect of over 50% in size
BCR signal inh – blocks chronic active B-cell receptor signaling. 0.05% of 340,000 active. AID 493014. Potency, µM (titrated, usually from 46.1 µM), for inactives: at the top dose activity change, negative = inhibition, most hits filed as inhibitors. ABC-DLBCL IkBa-CBG/CBR reporter, luminescence ratio, 4 h; active means well fitted inhibition curve with a large enough effect in the signal ratio, with a control signal flat, not every such curve was filed as active; inconclusive means small, poorly fitted or top-dose-only effect, or effect the other way, or a change in a side signal; the % refers to the signal ratio;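 further: potency means the concentration at half of the fitted maximal effect; plate controls were basal doxycycline-induced cells for no effect and cells given 10 µM MG132 for full effect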
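Concentration-response series (up to 46 uM) were applied to TMD8 dual-reporter cells for 4 h at 37C with doxycycline. Green/red ratio, after filter-overlap correction, defined %Activity; red signal alone was normalised to basal cells and zero luminescence.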
Giardia kill – Giardia lamblia killing; Giardia lamblia trophozoite viability; activity change, % at 7.66 µM, hits read low; 0.15% of 340,000 active; AID 540267; in the data active means activity change below about -80%; inconclusive means between about -30% and that limit;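 further: parasites exposed to compound for two days anaerobically before the ATP read; on the % scale 0 is the no-effect control and ±100 the full control effect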
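ATP-content bioluminescence gauges trophozoite survival. Cells (100/well) receive compound and incubate anaerobically for 48 hrs at 37 deg C; detection reagent follows for 15-30 min at room temperature.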
SW480 rerep – inducers of DNA re-replication in SW480 colon cancer cells; SW480 DNA re-replication, Hoechst DNA content imaging, 48 h; Potency, µM (doses to about 46.1 µM), for inactives: at the highest dose re-replication activation, usual class: activators; 1.8% of 340,000 active; AID 624297; further: potency means the concentration at half of the fitted maximal effect; % of control where 0% means no effect; nearly all actives have a fitted effect of over 55% in size
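Hoechst fluorescence of nuclei (405 nm excitation, 500-530 nm emission) measured by plate-scanning imager after 48 hr compound exposure at 37 C; re-replication scored as increased number of nuclei with elevated intensity.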
Numbers without * were called inactive; ? = inconclusive; . = not tested or not shown; [ ] = remark or other dose. Sampled rows, rich in hits. Any-hit rate of the full collection: about 8.3%. Unless noted, the call rests on the fitted dose curve; in most records, active means well fitted curve in the direction sought with a large enough effect; inconclusive means small, poorly fitted or top-dose-only effect, or another doubt; inactive means no such curve, though single readings can be large; an effect the other way counts as inactive or inconclusive.

SMILES	RORgamma inh	Gal4-VP16 FLuc	MCF10A rereplic	BCR signal inh	Giardia kill	SW480 rerep
CC(=O)c1ccc(/C=C/c2nc3ccccc3n2C)o1	10µM*	?	18µM*	?	-13	?
CCc1nc2ccc(C(=O)NCc3ccc(SC)cc3)cc2nc1CC	.	.	.	20%	.	.
CCOC(=O)C1CCCN(C(=S)NC(=O)/C=C/c2ccc(F)cc2)C1 (centres undefined)	10µM*	7.1µM*	1%	?	-8	0%
COc1ccc(-c2nc(N)ncc2-c2ccc(OC)c(OC)c2)c(O)c1	16%	1%	17%	?	-8	?
O=C(CN1CCN(S(=O)(=O)c2ccc(Br)cc2)CC1)N/N=C/c1ccc(Cl)c([N+](=O)[O-])c1	?	-18%	16µM*	?	9	1%
CC(=O)c1cccc(NC(=O)Cn2nc(-c3ccc(Cl)cc3)ccc2=O)c1	1%	6%	0.58µM*	11%	20	-52%
Cc1nc([N+](=O)[O-])c(Br)n1CC(=O)c1ccc2ccccc2c1	14µM*	?	0.65µM*	?	-3	?
Cn1cncc1C#Cc1c(C=O)n(C)c2ccccc12	.	.	?	-3%	-20	20%
O=C(Nc1cc(Cl)ccc1-n1cncn1)c1ccc([N+](=O)[O-])s1	-27%	?	21µM*	-1%	?	23µM*
O=C(O)CCC(=O)NNC(=O)c1cccc(Br)c1	-1%	4%	-2%	-21%	1	0%
CC(C)(C)C(=O)Nc1cccc(-c2cc(-c3c(Cl)cccc3Cl)no2)c1	-3%	7%	?	3%	-8	?
CC(C)Cc1nc(N2CCN(C(=O)c3ccco3)CC2)c(C#N)c2c1CCCC2	-4%	-21%	23µM*	15%	4	85%
COc1cc(/C=C2\CCCc3c2nc2ccccc2c3C(=O)O)cc([N+](=O)[O-])c1O	-19%	-5%	-5%	8%	-13	-6%
O=C(O)c1ccc(Cl)c(NC(=O)C2CCCN2S(=O)(=O)c2cccc3nsnc23)c1 (centres undefined)	1%	-7%	8%	1%	6	0%
COc1ccc(-c2nn(-c3ccccc3)cc2/C=N/NC(=S)NC(C)C)cc1OC	1.4µM*	2.2µM*	-31%	?	-11	?
CNC(=O)c1[nH]cnc1C(=O)Nc1ccccc1	.	.	10%	?	-12	-5%
O=Cc1sc(Nc2ccccc2)nc1Cl	33%	?	?	?	-13	11%
CC(C)(C)CN1CCN(Cc2c[nH]c3ccccc23)CC1CCO (centres undefined)	11%	-5%	6.5µM*	4%	-11	0%
CCOC(=O)C(=CN=C(N)Nc1nc2ccccc2o1)C(=O)OCC	7.1µM*	?	-12%	?	-5	8%
CCOc1ccccc1CNC(=O)c1cc2oc3ccccc3c2n1CC	17%	-1%	18µM*	15%	-14	4%
COc1ccc(N=Cc2c(O)ccc3ccccc23)cc1	?	-24%	-1%	-13%	9	4%
Cc1ccc(C2NC(=NCc3ccccc3)Nc3nc(C)cc(=O)n32)cc1 (centres undefined)	-19%	?	-6%	?	-7	-1%
CC(=O)Nc1nc2ccccc2n1Cc1ccccc1C	2µM*	3.2µM*	?	?	5	21%
O=[N+]([O-])c1nn(-c2ccccc2)n(O)c1=NCCc1ccccc1	-32%	-16%	?	9%	?	?
Cc1ccccc1C(=O)O/N=C(\N)c1ccccc1	7.1µM*	10µM*	?	?	?	?
SMILES	RORgamma inh	Gal4-VP16 FLuc	MCF10A rereplic	BCR signal inh	Giardia kill	SW480 rerep
Cc1cccc(C(=O)OCC(=O)NCc2cccs2)c1	2%	4%	13%	-23%	-11	-8%
CC1=NN(C(=O)Cc2ccc([N+](=O)[O-])cc2)C(O)(C(F)(F)C(F)(F)F)C1 (centres undefined)	3.5µM*	5µM*	7%	?	6	159%
O=C(Nc1nc2ccccc2[nH]1)C1CCCO1 (centres undefined)	0%	5%	?	-5%	-5	0%
CCN1C(=O)[C@H]2[C@@H](c3ccc(-c4ccc(Cl)c(Cl)c4)c(OC)c3)N[C@@](Cc3ccccc3)(C(=O)OC)[C@H]2C1=O	.	.	1%	-10%	16	4%
Cc1ccc(OCC(=O)NNc2c3ccccc3nc3ccccc23)cc1	10µM*	13µM*	?	-1%	-8	.
O=C(NCCCCCCNC(=O)c1ccccc1O)c1ccccc1O	3%	?	14%	-19%	-7	-1%
CCC(=O)N1N=C(c2cccs2)CC1c1ccco1 (centres undefined)	4%	17%	?	-6%	13	8%
Cc1cccc(-n2c(CNC(=O)Cc3ccccc3)n[nH]c2=S)c1	-32%	9%	1%	3%	11	-2%
C[C@@]12C(=O)Nc3ccccc3C(=O)N1[C@H]1c3cc(Br)ccc3OC[C@@H]1[C@@H]2c1ccccc1	.	.	3.3µM*	?	26	?
Cc1nn2c(-c3ccc(S(=O)(=O)N4CCN(CCO)CC4)o3)nnc2c2ccccc12	-20%	-9%	0%	-26%	4	18µM*
O=C(NC(=S)N1CCCC(C(F)(F)F)C1)c1ccc(F)cc1 (centres undefined)	0.56µM*	0.71µM*	22%	?	-14	15%
COc1ccc(S(=O)(=O)N2CCOCC2)c(Cl)c1Cl	?	-7%	7.3µM*	?	15	10%
NC(=O)C1(N2CCCCC2)CCN(C(=O)CSc2nc(C(F)(F)F)cc(=O)[nH]2)CC1	2%	0%	-5%	?	18	-14%
CCCN1C(=O)S/C(=C/c2ccc(N3CCOCC3)o2)C1=O	-2%	-14%	?	-1%	12	?
N#CNC(=Nc1cccc(F)c1)SCc1ccccc1F	-2%[10 µM]	?	4.6µM*	?	-21	3%
Cc1ccc(C2CC2c2n[nH]c(=S)n2-c2cccc(C)c2)cc1 (centres undefined)	3.2µM*	6.3µM*	?	12%	-12	?
CSc1nc2ccc(Nc3nc(N4CCOCC4)nc(N4CCOCC4)n3)cc2s1	?	.	?	-1%	7	16µM*
Cc1ccc(CCC(=O)Nc2ccc(CC(=O)O)cc2)o1	-25%	-14%	?	1%	-8	1%
COc1ccc(C)cc1N=Nc1ccc(O)c2ncccc12	0.79µM*	0.63µM*	17%	-6%	-13	?
O=C(c1ccco1)N1N=C(C2CCCCC2)CC1(O)C(F)(F)F (centres undefined)	8%	5%	-39%	4%	-9	-12%
